According to PubChem BioAssay AID651899 (Broad Institute, 2012):
Potency and affinity values are given separately. A number with no mark means an inactive call. No rule for the calls is given here.

assay: HEK293 cell viability loss – plate reader, cherry-pick, cytotoxicity control, dose response (AID 651899); conditions: series mostly up to 26 µM; activity change, negative = cytotoxicity: at the top concentration;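 also: cells exposed to compound for 48 hours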

Going from `O=C(Nc1ncc2c(n1)CC(c1ccccc1)CC2=O)c1ccco1` (stereo unspecified) to `CC(=O)c1ccc(NC(=O)C2CC(=O)N(Cc3ccccc3)C2)cc1` (stereo unspecified), the “activity change, negative = cytotoxicity” value falls from 18.7% to -18.9%.

Compared with `O=C(c1ccc(Br)s1)N1CCN(Cc2ccc3c(c2)OCO3)CC1`, `C[C@@H](C(=O)N1CCN(Cc2ccc3c(c2)OCO3)CC1)n1nnc2ccccc2c1=O` is lower in “activity change, negative = cytotoxicity” value: -14.7% for the first, -16.2% for the second.

First: O=C(Nc1nccs1)[C@H]1[C@H](CO)[C@H]2Cn3c(ccc(-c4cccnc4)c3=O)[C@H]2N1CC1CCCC1
Second: O=C(N[C@H]1CC[C@@H](CCn2cc(-c3cccnc3)nn2)O[C@H]1CO)c1ccccc1F
The “activity change, negative = cytotoxicity” value of the first is lower: -6.31% for the first, 3.59% for the second.

Going from `Cc1nc2c(C(=O)N3CCN(c4ccccn4)CC3)cnn2c(C)c1Cc1cccc(Cl)c1` to `Cc1nnc(N2CCC(C(=O)N3CCCCC3)CC2)c2nn(-c3ccc(Cl)cc3)c(C)c12`, the “activity change, negative = cytotoxicity” value falls from 7.49% to -6.45%.

Compared with `CCOc1ccc(CCNC(=O)c2cnc(C)cn2)cc1OCC`, `COc1ccc(C(=O)Nc2ccc(Cn3ccnc3)cc2)cc1OC` is higher in “activity change, negative = cytotoxicity” value: -3.56% for the first, 24.3% for the second.

Compared with `CN1c2ccc(-c3cccc(F)c3)cc2[C@H]2[C@H](CCN2C(=O)c2ccncc2)[C@H]1CO`, `COc1ccc(C(=O)Nc2cccc(NC(=O)c3cccs3)c2)cc1` is higher in “activity change, negative = cytotoxicity” value: 5.32% for the first, 6.74% for the second.

Going from `COC(=O)c1c(C(=O)OC)c(-c2ccccc2)n2c1CS(=O)C2` (stereo unspecified) to `COC(=O)c1sc(N)c(C(=O)OC)c1CSc1nnc(-c2ccccc2Cl)n1C`, the “activity change, negative = cytotoxicity” value rises from 6.13% to 17.1%.

Compared with `COC(=O)C[C@H]1CC[C@@H]2[C@H](COC[C@@H](O)CN2C(=O)Nc2cccc(F)c2)O1`, `COc1cccc(CNC(=O)c2ccc(NC(=O)C3=CSCCO3)cc2)c1` is higher in “activity change, negative = cytotoxicity” value: -0.606% for the first, 1.53% for the second.

Going from `Cc1c(OC(C)C(=O)NCc2ccccn2)ccc2c3c(c(=O)oc12)CCC3` (stereo unspecified) to `CC(Oc1cc2oc(=O)c3c(c2cc1Cl)CCC3)C(=O)NCc1cccnc1` (stereo unspecified), the “activity change, negative = cytotoxicity” value rises from -25.5% to -5.88%.

Compared with `Nn1c(SCc2nc3ccccc3[nH]2)nnc1-c1cccnc1`, `Nn1c(SC/C=C/c2ccccc2)nnc1-c1cccnc1` is higher in “activity change, negative = cytotoxicity” value: -16.1% for the first, -7.17% for the second.

Going from `CCCc1c(OCCCOc2ccc(OCC(=O)O)cc2)ccc(C(C)=O)c1O` to `COc1ccc(C(C)NC(=O)Nc2ccc(C(C)=O)cc2)cc1OC` (stereo unspecified), the “activity change, negative = cytotoxicity” value falls from -1.14% to -10.9%.

Going from `Cc1nc(-c2cccnc2)sc1C(=O)Nc1cccc(C(F)(F)F)c1` to `Cn1nnc2cc(C(=O)Nc3cccnc3)ccc21`, the “activity change, negative = cytotoxicity” value falls from -8.29% to -8.5%.

Compared with `O=C(C[C@@H]1C[C@@H]2c3cc(NC(=O)c4cccnc4)ccc3O[C@@H]2[C@@H](CO)O1)NCc1cccnc1`, `COc1ccc(NC2c3ccccc3C(=O)N2c2cccnc2)cc1Cl` (stereo unspecified) is lower in “activity change, negative = cytotoxicity” value: 2.97% for the first, -15% for the second.

First: COc1cc(-c2n[nH]c(=S)n2-c2cccc(C(F)(F)F)c2)cc(OC)c1OC
Second: COc1ccc(NC(=O)c2ccc(S(=O)(=O)N(C)C)cc2)cc1OC
The “activity change, negative = cytotoxicity” value of the first is lower: -17.8% for the first, 5.37% for the second.

Going from `CC(=O)c1ccc(N2CCN(C(=O)c3ccc4c(c3)OCO4)CC2)cc1` to `CC(=O)c1ccc(C(=O)N2CCCC(CCC(=O)N(C)CCc3ccccn3)C2)s1` (stereo unspecified), the “activity change, negative = cytotoxicity” value rises from -0.24% to 26.2%.

First: CCC(Sc1nc2ccsc2c(=O)n1Cc1ccc(C(=O)O)cc1)C(=O)Nc1cccc(OC)c1 (stereo unspecified)
Second: Cc1ccccc1-n1c(SCC(=O)N(C)C2CCS(=O)(=O)C2)nc2ccccc2c1=O (stereo unspecified)
The “activity change, negative = cytotoxicity” value of the first is higher: 60% for the first, 10.8% for the second.

For `CC1Cc2nc(SCC(=O)N3CCOCC3)n(-c3ccccc3)c(=O)c2S1` (stereo unspecified), the “activity change, negative = cytotoxicity” value was -5.73%.

Going from `CN1c2ccc(-c3ccccc3)cc2[C@H]2[C@H](CCN2C(=O)Cc2ccccn2)[C@H]1CO` to `O=C(C[C@@H]1C[C@H]2c3cc(NC(=O)c4cccnc4)ccc3O[C@H]2[C@@H](CO)O1)NCc1cc(F)ccc1F`, the “activity change, negative = cytotoxicity” value falls from 13.3% [at 23.5 µM] to -2.27% [at 23.5 µM].

With `O=C(Nc1ccc2c(c1)[C@H]1C[C@@H](CC(=O)N3CCc4ccccc4C3)O[C@@H](CO)[C@H]1O2)c1cccnc1` the “activity change, negative = cytotoxicity” value was -13.1% [at 12 µM].
